Measurements taken from the supplement of paper PMC6522484.
± gives the standard deviation of the averaged measurements.

Experiments:
DLD1 [1] = test: cell viability (CellTiter-Glo) relative to plate median (fraction of plate median); higher = more viable cells; details: 5 µM; treatment time 24 h; reporter: 7TFP
Method in brief: (§1)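 Each entry is a luminescence signal normalised to the plate median, averaged over independent replicates. The replicate count was two, and the cells were colorectal cancer lines with stable lentiviral TCF/Wnt firefly luciferase reporters exposed to library compounds at a final 5 µM for 24 h. Firefly luciferase and CellTiterGlo were measured on parallel plates.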

HCT116 = test: as above; details: 5 µM; treatment time 24 h; reporter: TCF4/Wnt
Method in brief: as §1

SW480 [2] = test: as above; details: 5 µM; treatment time 24 h; reporter: 7TFP
Method in brief: as §1

DLD1 [3] = test: TCF/Wnt firefly luciferase reporter signal relative to plate median (fraction of plate median); higher = higher Wnt reporter signal; details: 5 µM; treatment time 24 h; reporter: 7TFP
Method in brief: as §1

SW480 [4] = test: as above; details: 5 µM; treatment time 24 h; reporter: 7TFP
Method in brief: as §1

O=c1c(-c2ccc(O)cc2)coc2cc(O)cc(O)c12 [Genistein (Biofocus)]
cell viability (DLD1 [1]): 1.05 ± 0.078
cell viability (HCT116): 1.04 ± 0.09
cell viability (SW480 [2]): 1.08 ± 0.099
TCF/Wnt firefly luciferase reporter signal (DLD1 [3]): 1.21 ± 0.15
TCF/Wnt firefly luciferase reporter signal (SW480 [4]): 1.06 ± 0.021

O=[N+]([O-])c1cccc2c(Br)[nH]nc12
cell viability (DLD1 [1]): 0.994 ± 0.0057
cell viability (HCT116): 1.02 ± 0.021
cell viability (SW480 [2]): 0.957 ± 0.034
TCF/Wnt firefly luciferase reporter signal (DLD1 [3]): 0.984 ± 0.037
TCF/Wnt firefly luciferase reporter signal (SW480 [4]): 0.967 ± 0.13

Cc1nc2ccccn2c(=O)c1CCN1CCC(C(=O)c2ccc(F)cc2)CC1
cell viability (DLD1 [1]): 0.911 ± 0.15
cell viability (HCT116): 1.03 ± 0.099
cell viability (SW480 [2]): 1.04 ± 0.057
TCF/Wnt firefly luciferase reporter signal (DLD1 [3]): 1.01 ± 0.037
TCF/Wnt firefly luciferase reporter signal (SW480 [4]): 0.947 ± 0.017

Oc1cccc(O)c1
cell viability (DLD1 [1]): 1.02 ± 0.072
cell viability (HCT116): 0.985 ± 0.013
cell viability (SW480 [2]): 1.01 ± 0.02
TCF/Wnt firefly luciferase reporter signal (DLD1 [3]): 0.873 ± 0.074
TCF/Wnt firefly luciferase reporter signal (SW480 [4]): 1.02 ± 0.055

O=C1OC(c2ccc(O)cc2)(c2ccc(O)cc2)c2ccccc21
cell viability (DLD1 [1]): 1.01 ± 0.12
cell viability (HCT116): 1.03 ± 0.12
cell viability (SW480 [2]): 1.025 ± 0.0071
TCF/Wnt firefly luciferase reporter signal (DLD1 [3]): 0.981 ± 0.069
TCF/Wnt firefly luciferase reporter signal (SW480 [4]): 1.04 ± 0.057

COc1ccc2cc3[n+](cc2c1OC)CCc1cc2c(cc1-3)OCO2
cell viability (DLD1 [1]): 1.04 ± 0.021
cell viability (HCT116): 0.984 ± 0.011
cell viability (SW480 [2]): 1.02 ± 0.091
TCF/Wnt firefly luciferase reporter signal (DLD1 [3]): 1.1 ± 0.085
TCF/Wnt firefly luciferase reporter signal (SW480 [4]): 0.954 ± 0.053

CC(=O)c1oc2c(C)c3oc(=O)cc(C)c3cc2c1C [2-Acetyl-3,5,9-trimethylfuro[3,2-g]-chromen-7-one (VFT-04)]
cell viability (DLD1 [1]): 1.02 ± 0.11
cell viability (HCT116): 0.96 ± 0.05
cell viability (SW480 [2]): 1.085 ± 0.0071
TCF/Wnt firefly luciferase reporter signal (DLD1 [3]): 1.16 ± 0.028
TCF/Wnt firefly luciferase reporter signal (SW480 [4]): 1.12 ± 0.078

C/C=C/C=C/c1cc2cc3c(c(O)c2c(=O)[nH]1)C1(CC3)C(O)=c2c(=O)c3c(=O)cc(OC)c(=O)c=3c(=O)c2=C1O (stereo not given) [Fredericamycin]
cell viability (DLD1 [1]): 1.03 ± 0.042
cell viability (HCT116): 0.934 ± 0.022
cell viability (SW480 [2]): 1.04 ± 0.076
TCF/Wnt firefly luciferase reporter signal (DLD1 [3]): 1.06 ± 0.21
TCF/Wnt firefly luciferase reporter signal (SW480 [4]): 0.981 ± 0.084

CN1CCN(C2=Nc3ccccc3Oc3ccc(Cl)cc32)CC1
cell viability (DLD1 [1]): 0.901 ± 0.22
cell viability (HCT116): 0.971 ± 0.055
cell viability (SW480 [2]): 0.927 ± 0.0028
TCF/Wnt firefly luciferase reporter signal (DLD1 [3]): 0.898 ± 0.21
TCF/Wnt firefly luciferase reporter signal (SW480 [4]): 0.89 ± 0.12

CC1(C)CC2C1CCC1(C)OC1CCC2(C)O (stereo not given)
cell viability (DLD1 [1]): 0.995 ± 0.036
cell viability (HCT116): 1 ± 0.067
cell viability (SW480 [2]): 0.975 ± 0.0071
TCF/Wnt firefly luciferase reporter signal (DLD1 [3]): 1.07 ± 0.078
TCF/Wnt firefly luciferase reporter signal (SW480 [4]): 1 ± 0.065

C=CC1=C(C)c2cc3[nH]c(cc4nc(cc5[nH]c(cc1n2)c(C)c5CCC(=O)O)C(CCC(=O)O)=C4C)c(C)c3C=C
cell viability (DLD1 [1]): 1 ± 0.028
cell viability (HCT116): 0.964 ± 0.12
cell viability (SW480 [2]): 0.963 ± 0.053
TCF/Wnt firefly luciferase reporter signal (DLD1 [3]): 0.967 ± 0.027
TCF/Wnt firefly luciferase reporter signal (SW480 [4]): 0.992 ± 0.0057

CCCn1c(=O)c2[nH]c(C3CCCC3)nc2n(CCC)c1=O
cell viability (DLD1 [1]): 0.998 ± 0.059
cell viability (HCT116): 1.03 ± 0.047
cell viability (SW480 [2]): 1.02 ± 0.037
TCF/Wnt firefly luciferase reporter signal (DLD1 [3]): 1.04 ± 0.16
TCF/Wnt firefly luciferase reporter signal (SW480 [4]): 0.968 ± 0.073

CC(C)CCCC(C)N (stereo not given)
cell viability (DLD1 [1]): 0.99 ± 0.012
cell viability (HCT116): 0.929 ± 0.031
cell viability (SW480 [2]): 0.9345 ± 0.0092
TCF/Wnt firefly luciferase reporter signal (DLD1 [3]): 0.875 ± 0.03
TCF/Wnt firefly luciferase reporter signal (SW480 [4]): 0.9465 ± 0.0078

CCCCCCCCCCCCCCCC(=O)OC/C=C(C)/C=C/C=C(C)/C=C/C1=C(C)CCCC1(C)C
cell viability (DLD1 [1]): 0.986 ± 0.048
cell viability (HCT116): 1.07 ± 0.035
cell viability (SW480 [2]): 0.9965 ± 0.0021
TCF/Wnt firefly luciferase reporter signal (DLD1 [3]): 0.885 ± 0.1
TCF/Wnt firefly luciferase reporter signal (SW480 [4]): 1.01 ± 0.073

O=c1n(CCCN2CCN(c3cccc(Cl)c3)CC2)nc2ccccn12
cell viability (DLD1 [1]): 1.005 ± 0.0071
cell viability (HCT116): 0.987 ± 0.12
cell viability (SW480 [2]): 1.01 ± 0.014
TCF/Wnt firefly luciferase reporter signal (DLD1 [3]): 1.08 ± 0.28
TCF/Wnt firefly luciferase reporter signal (SW480 [4]): 0.971 ± 0.083

OC(CCN1CCCCC1)(c1ccccc1)C1CC2C=CC1C2 (stereo not given)
cell viability (DLD1 [1]): 0.9145 ± 0.0021
cell viability (HCT116): 1.01 ± 0.12
cell viability (SW480 [2]): 0.947 ± 0.052
TCF/Wnt firefly luciferase reporter signal (DLD1 [3]): 0.92 ± 0.23
TCF/Wnt firefly luciferase reporter signal (SW480 [4]): 0.835 ± 0.028

COc1ccc(C(=O)c2ccc(O)cc2)c(O)c1O
cell viability (DLD1 [1]): 1.015 ± 0.0071
cell viability (HCT116): 0.971 ± 0.028
cell viability (SW480 [2]): 1.04 ± 0.078
TCF/Wnt firefly luciferase reporter signal (DLD1 [3]): 1.03 ± 0.028
TCF/Wnt firefly luciferase reporter signal (SW480 [4]): 1.06 ± 0.057

COc1cccc2c(C)cc(=O)[nH]c12
cell viability (DLD1 [1]): 1.05 ± 0.15
cell viability (HCT116): 1.07 ± 0.11
cell viability (SW480 [2]): 1.02 ± 0.09
TCF/Wnt firefly luciferase reporter signal (DLD1 [3]): 1.05 ± 0.064
TCF/Wnt firefly luciferase reporter signal (SW480 [4]): 1.11 ± 0.085

Cc1c(C)c2c(c(C)c1O)CCC(C)(CCCC(C)CCCC(C)CCCC(C)C)O2 (stereo not drawn) [alpha-TOCHOPHEROL]
cell viability (DLD1 [1]): 0.963 ± 0.012
cell viability (HCT116): 0.97 ± 0.085
cell viability (SW480 [2]): 1.01 ± 0.017
TCF/Wnt firefly luciferase reporter signal (DLD1 [3]): 1.07 ± 0.014
TCF/Wnt firefly luciferase reporter signal (SW480 [4]): 1.01 ± 0.16

COc1cc(C)c2c(=O)cc(-c3ccccc3)oc2c1
cell viability (DLD1 [1]): 0.991 ± 0.027
cell viability (HCT116): 0.884 ± 0.083
cell viability (SW480 [2]): 1 ± 0.041
TCF/Wnt firefly luciferase reporter signal (DLD1 [3]): 1.18 ± 0.092
TCF/Wnt firefly luciferase reporter signal (SW480 [4]): 1.14 ± 0.014

Nc1ccn([C@@H]2O[C@H](CO)[C@@H](O)[C@@H]2O)c(=O)n1
cell viability (DLD1 [1]): 0.987 ± 0.018
cell viability (HCT116): 0.849 ± 0.092
cell viability (SW480 [2]): 1.1 ± 0.064
TCF/Wnt firefly luciferase reporter signal (DLD1 [3]): 1.08 ± 0.11
TCF/Wnt firefly luciferase reporter signal (SW480 [4]): 0.968 ± 0.14

Cc1cc(=O)oc2cc(O)cc(O)c12
cell viability (DLD1 [1]): 1.05 ± 0.042
cell viability (HCT116): 1.11 ± 0.11
cell viability (SW480 [2]): 1 ± 0.053
TCF/Wnt firefly luciferase reporter signal (DLD1 [3]): 0.888 ± 0.12
TCF/Wnt firefly luciferase reporter signal (SW480 [4]): 0.975 ± 0.12

CCCc1nc2c(C)cc(-c3nc4ccccc4n3C)cc2n1Cc1ccc(-c2ccccc2C(=O)O)cc1
cell viability (DLD1 [1]): 0.975 ± 0.12
cell viability (HCT116): 0.992 ± 0.054
cell viability (SW480 [2]): 1.01 ± 0.021
TCF/Wnt firefly luciferase reporter signal (DLD1 [3]): 0.98 ± 0.028
TCF/Wnt firefly luciferase reporter signal (SW480 [4]): 1 ± 0.021

CCS(=O)(=O)CCn1c([N+](=O)[O-])cnc1C
cell viability (DLD1 [1]): 0.965 ± 0.019
cell viability (HCT116): 0.975 ± 0.014
cell viability (SW480 [2]): 1.01 ± 0.032
TCF/Wnt firefly luciferase reporter signal (DLD1 [3]): 0.869 ± 0.0028
TCF/Wnt firefly luciferase reporter signal (SW480 [4]): 0.862 ± 0.059

OC(CCN1CCCCC1)(c1ccccc1)C1CCCCC1 (stereo not given)
cell viability (DLD1 [1]): 0.963 ± 0.03
cell viability (HCT116): 0.932 ± 0.033
cell viability (SW480 [2]): 0.945 ± 0.052
TCF/Wnt firefly luciferase reporter signal (DLD1 [3]): 0.855 ± 0.052
TCF/Wnt firefly luciferase reporter signal (SW480 [4]): 0.917 ± 0.018

CC(=O)C1=C(O)C=C2Oc3c(C(C)=O)c(O)c(C)c(O)c3C2(C)C1=O (stereo in doubt)
cell viability (DLD1 [1]): 0.995 ± 0.035
cell viability (HCT116): 1.04 ± 0.028
cell viability (SW480 [2]): 0.968 ± 0.018
TCF/Wnt firefly luciferase reporter signal (DLD1 [3]): 1.2 ± 0.13
TCF/Wnt firefly luciferase reporter signal (SW480 [4]): 0.973 ± 0.052

CCN(CC)CCCC(C)Nc1ccnc2cc(Cl)ccc12 (stereo not given)
cell viability (DLD1 [1]): 1.05 ± 0.096
cell viability (HCT116): 1.04 ± 0.12
cell viability (SW480 [2]): 1.05 ± 0.028
TCF/Wnt firefly luciferase reporter signal (DLD1 [3]): 0.974 ± 0.024
TCF/Wnt firefly luciferase reporter signal (SW480 [4]): 1.045 ± 0.0071

C[N+]1(C)C[C@H](O)C[C@H]1C(=O)[O-]
cell viability (DLD1 [1]): 1.03 ± 0.014
cell viability (HCT116): 0.985 ± 0.035
cell viability (SW480 [2]): 0.967 ± 0.0099
TCF/Wnt firefly luciferase reporter signal (DLD1 [3]): 1.06 ± 0.035
TCF/Wnt firefly luciferase reporter signal (SW480 [4]): 0.869 ± 0.025

Cc1c2oc3c(C)ccc(C(=O)N[C@@H]4C(=O)N[C@H](C(C)C)C(=O)N5CCC[C@H]5C(=O)N(C)CC(=O)N(C)[C@@H](C(C)C)C(=O)O[C@@H]4C)c3nc-2c(C(=O)N[C@@H]2C(=O)N[C@H](C(C)C)C(=O)N3CCC[C@H]3C(=O)N(C)CC(=O)N(C)[C@@H](C(C)C)C(=O)O[C@@H]2C)c(N)c1=O
cell viability (DLD1 [1]): 1.06 ± 0.071
cell viability (HCT116): 0.601 ± 0.18
cell viability (SW480 [2]): 1.31 ± 0.035
TCF/Wnt firefly luciferase reporter signal (DLD1 [3]): 0.612 ± 0.11
TCF/Wnt firefly luciferase reporter signal (SW480 [4]): 0.802 ± 0.039

CC(=O)N1CCCC(N)C1=O (stereo not given) [N-Acetyl-3-amino-2-piperidinon]
cell viability (DLD1 [1]): 0.974 ± 0.079
cell viability (HCT116): 0.871 ± 0.021
cell viability (SW480 [2]): 0.946 ± 0.015
TCF/Wnt firefly luciferase reporter signal (DLD1 [3]): 0.821 ± 0.13
TCF/Wnt firefly luciferase reporter signal (SW480 [4]): 0.851 ± 0.044
